From the supplement of paper PMC11732987, “Enantioselective OTUD7B fragment discovery through chemoproteomics screening and high-throughput optimisation” (Communications Chemistry, 2025)

Key:
Assay in all cases: log2 ratio of Biotin-Ahx-Ub-VS probe labelling (fragment/DMSO); higher = less target engagement (more negative = stronger competition), active = hit call of the paper (q ≤ 0.05, log2 ratio ≤ -1)
Details in all cases: compound concentration: 200 uM; treatment time: 3 h
USP34 = USP34 (UniProt Q70CQ2)
Sequence of USP34 (Q70CQ2 whole entry, the tested form may be a part): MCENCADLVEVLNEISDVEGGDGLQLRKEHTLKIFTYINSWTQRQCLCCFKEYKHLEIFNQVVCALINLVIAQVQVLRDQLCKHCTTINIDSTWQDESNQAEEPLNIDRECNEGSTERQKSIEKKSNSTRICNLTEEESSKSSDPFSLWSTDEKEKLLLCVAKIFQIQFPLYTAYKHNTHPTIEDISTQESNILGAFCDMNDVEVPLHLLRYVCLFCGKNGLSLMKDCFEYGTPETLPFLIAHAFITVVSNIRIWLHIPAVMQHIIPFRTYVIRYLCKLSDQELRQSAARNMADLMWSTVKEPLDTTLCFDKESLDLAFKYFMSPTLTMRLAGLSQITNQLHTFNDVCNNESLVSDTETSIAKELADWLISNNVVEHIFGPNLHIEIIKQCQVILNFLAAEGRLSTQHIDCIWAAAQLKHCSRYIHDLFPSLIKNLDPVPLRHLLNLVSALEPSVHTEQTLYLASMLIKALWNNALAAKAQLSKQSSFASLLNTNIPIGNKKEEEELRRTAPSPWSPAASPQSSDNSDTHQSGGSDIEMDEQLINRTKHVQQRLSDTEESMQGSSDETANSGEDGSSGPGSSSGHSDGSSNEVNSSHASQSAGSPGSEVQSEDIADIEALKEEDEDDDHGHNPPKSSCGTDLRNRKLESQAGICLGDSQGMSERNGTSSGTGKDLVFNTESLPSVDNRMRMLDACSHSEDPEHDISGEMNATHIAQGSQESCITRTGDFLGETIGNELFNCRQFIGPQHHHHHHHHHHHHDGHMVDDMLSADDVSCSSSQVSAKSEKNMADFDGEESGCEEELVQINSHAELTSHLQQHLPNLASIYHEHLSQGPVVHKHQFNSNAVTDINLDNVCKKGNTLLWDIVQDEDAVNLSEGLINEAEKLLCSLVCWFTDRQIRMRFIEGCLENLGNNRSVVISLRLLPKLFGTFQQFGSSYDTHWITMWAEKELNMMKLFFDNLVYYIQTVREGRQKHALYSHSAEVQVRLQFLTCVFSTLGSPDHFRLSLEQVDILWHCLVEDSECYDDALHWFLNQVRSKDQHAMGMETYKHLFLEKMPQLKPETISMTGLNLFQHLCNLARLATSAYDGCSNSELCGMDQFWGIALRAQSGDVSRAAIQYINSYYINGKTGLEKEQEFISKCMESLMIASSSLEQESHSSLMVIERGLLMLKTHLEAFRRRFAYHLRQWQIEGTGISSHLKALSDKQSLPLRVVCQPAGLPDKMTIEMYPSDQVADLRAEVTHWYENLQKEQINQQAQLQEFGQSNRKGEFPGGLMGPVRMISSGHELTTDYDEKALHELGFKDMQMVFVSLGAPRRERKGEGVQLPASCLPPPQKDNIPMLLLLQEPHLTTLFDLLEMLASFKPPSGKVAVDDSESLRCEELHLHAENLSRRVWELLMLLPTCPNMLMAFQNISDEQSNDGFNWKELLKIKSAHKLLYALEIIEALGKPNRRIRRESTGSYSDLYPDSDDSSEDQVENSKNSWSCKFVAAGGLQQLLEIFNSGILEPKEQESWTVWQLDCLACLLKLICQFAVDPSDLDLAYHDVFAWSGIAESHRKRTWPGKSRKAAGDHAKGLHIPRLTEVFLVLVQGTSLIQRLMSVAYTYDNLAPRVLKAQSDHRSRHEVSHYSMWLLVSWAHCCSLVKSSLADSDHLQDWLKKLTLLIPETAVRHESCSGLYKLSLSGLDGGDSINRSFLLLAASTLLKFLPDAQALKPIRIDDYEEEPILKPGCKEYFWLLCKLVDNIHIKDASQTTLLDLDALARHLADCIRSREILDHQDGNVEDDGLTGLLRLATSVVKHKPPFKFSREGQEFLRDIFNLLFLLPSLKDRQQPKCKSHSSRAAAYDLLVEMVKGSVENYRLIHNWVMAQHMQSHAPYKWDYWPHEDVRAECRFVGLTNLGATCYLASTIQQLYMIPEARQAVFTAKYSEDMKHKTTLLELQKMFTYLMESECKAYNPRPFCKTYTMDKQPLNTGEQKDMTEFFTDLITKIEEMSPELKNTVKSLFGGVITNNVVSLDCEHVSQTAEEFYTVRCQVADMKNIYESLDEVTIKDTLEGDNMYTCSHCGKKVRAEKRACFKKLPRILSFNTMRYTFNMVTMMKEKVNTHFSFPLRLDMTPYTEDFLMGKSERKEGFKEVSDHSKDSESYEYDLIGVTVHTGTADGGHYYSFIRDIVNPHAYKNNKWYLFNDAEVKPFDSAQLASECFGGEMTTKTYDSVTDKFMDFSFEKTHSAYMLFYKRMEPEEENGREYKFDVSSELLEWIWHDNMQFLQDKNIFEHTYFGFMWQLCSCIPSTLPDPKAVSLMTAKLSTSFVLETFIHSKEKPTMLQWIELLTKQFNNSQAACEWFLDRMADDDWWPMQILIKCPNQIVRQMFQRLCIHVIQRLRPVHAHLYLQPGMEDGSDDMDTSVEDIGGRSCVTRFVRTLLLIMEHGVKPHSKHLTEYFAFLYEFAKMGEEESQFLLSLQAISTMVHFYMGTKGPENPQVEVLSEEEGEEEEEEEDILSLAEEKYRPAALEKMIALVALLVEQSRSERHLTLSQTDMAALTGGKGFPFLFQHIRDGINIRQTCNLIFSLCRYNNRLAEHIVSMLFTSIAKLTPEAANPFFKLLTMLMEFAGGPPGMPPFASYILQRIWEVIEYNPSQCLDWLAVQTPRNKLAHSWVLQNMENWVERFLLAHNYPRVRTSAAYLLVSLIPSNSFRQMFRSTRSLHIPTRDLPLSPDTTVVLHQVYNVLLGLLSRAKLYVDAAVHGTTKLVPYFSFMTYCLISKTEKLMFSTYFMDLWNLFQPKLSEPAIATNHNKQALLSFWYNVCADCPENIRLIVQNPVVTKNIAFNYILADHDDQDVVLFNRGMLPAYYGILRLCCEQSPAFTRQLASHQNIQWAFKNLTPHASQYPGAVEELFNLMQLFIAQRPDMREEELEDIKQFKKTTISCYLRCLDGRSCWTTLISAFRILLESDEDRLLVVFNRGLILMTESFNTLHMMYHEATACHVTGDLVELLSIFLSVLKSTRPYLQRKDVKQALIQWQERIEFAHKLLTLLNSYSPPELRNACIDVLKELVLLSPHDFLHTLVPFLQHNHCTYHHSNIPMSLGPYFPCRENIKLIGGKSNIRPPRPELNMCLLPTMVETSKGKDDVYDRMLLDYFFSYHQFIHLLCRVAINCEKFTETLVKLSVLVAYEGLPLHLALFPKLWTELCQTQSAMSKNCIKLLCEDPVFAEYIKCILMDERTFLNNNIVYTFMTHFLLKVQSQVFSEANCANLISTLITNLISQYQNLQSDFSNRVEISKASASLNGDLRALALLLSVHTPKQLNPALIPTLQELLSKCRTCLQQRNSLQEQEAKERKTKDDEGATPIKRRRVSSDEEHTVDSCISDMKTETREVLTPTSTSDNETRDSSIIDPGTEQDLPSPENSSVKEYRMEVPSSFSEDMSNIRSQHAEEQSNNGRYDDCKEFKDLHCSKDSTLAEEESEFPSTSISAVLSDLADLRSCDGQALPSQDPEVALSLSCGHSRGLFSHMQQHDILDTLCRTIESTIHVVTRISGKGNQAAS
Procedure, shortened: (§1)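 Global-median-normalised Spectronaut label-free quantities were compared by unpaired t-test, and values are average log2 ratios of fragment over vehicle. Only proteins with ≥2 unique peptides were used. HEK293T lysate (495 µg per sample) was treated in triplicate with fragment at 200 µM or vehicle for 3 h and then with Biotin-Ahx-Ub-VS at 0.5 µM final for 1 h. Labelled DUBs were then NeutrAvidin-enriched, digested with LysC and trypsin, and run by diaPASEF LC-MS/MS.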

USP36 = target: T1, USP36 (UniProt Q9P275)
T1 sequence (whole entry): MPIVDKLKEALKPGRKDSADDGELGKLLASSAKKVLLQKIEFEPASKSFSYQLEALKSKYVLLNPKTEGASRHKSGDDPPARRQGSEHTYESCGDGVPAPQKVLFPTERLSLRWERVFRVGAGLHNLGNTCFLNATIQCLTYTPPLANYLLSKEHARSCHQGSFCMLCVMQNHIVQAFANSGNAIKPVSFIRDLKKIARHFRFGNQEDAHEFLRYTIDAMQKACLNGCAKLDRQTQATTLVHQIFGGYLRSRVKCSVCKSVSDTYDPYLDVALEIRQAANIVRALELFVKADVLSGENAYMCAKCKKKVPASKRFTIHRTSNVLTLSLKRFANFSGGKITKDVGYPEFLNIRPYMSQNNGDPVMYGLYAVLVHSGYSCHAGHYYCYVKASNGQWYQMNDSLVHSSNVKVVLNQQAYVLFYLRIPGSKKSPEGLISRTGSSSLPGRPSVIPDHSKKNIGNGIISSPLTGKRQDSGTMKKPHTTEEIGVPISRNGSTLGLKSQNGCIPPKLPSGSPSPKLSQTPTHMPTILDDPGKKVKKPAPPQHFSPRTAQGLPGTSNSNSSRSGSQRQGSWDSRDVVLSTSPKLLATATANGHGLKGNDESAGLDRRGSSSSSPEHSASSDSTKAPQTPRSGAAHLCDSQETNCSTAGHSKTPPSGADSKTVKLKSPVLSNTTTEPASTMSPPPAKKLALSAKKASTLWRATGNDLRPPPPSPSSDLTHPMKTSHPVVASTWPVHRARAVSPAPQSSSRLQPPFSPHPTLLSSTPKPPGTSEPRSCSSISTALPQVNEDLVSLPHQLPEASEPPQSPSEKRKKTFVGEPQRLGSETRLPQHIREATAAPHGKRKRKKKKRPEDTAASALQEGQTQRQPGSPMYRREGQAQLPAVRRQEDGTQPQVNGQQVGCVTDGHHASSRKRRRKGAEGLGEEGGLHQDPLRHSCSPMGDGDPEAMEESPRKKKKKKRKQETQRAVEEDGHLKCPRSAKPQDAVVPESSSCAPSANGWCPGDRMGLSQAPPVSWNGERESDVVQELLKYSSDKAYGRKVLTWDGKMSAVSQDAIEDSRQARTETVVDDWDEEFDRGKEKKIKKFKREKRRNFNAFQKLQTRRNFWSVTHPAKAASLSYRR
Procedure, shortened: as §1

USP38 = target: T2, USP38 (UniProt Q8NB14)
T2 sequence (whole entry): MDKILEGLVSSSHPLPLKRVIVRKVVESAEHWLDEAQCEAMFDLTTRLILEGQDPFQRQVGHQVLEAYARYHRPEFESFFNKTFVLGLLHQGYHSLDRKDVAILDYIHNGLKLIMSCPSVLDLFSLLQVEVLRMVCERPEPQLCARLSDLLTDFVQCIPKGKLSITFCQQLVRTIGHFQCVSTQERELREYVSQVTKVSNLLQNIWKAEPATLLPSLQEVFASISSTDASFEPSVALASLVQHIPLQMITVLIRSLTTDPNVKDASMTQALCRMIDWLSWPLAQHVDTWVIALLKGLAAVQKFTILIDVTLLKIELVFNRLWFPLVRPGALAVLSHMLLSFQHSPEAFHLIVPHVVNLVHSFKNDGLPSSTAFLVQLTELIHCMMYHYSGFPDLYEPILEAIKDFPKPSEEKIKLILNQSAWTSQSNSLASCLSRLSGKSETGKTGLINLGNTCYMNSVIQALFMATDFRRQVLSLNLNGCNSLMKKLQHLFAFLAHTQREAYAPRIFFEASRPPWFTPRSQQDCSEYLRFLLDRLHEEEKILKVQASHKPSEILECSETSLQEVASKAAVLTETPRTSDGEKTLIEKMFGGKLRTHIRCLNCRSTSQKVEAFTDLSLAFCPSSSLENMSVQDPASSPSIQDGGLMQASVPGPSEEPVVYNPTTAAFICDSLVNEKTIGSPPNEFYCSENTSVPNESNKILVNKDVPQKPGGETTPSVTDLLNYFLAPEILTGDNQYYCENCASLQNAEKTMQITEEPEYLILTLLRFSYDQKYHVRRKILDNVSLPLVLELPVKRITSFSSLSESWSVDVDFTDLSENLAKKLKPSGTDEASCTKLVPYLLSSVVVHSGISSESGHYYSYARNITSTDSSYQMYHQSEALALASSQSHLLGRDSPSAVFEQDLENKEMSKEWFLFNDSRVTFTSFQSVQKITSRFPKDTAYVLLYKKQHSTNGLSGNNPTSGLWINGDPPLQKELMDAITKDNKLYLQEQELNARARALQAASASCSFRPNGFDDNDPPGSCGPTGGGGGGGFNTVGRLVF
Procedure, shortened: as §1

USP39 = target: T3, USP39 (UniProt Q53GS9)
T3 sequence (whole entry): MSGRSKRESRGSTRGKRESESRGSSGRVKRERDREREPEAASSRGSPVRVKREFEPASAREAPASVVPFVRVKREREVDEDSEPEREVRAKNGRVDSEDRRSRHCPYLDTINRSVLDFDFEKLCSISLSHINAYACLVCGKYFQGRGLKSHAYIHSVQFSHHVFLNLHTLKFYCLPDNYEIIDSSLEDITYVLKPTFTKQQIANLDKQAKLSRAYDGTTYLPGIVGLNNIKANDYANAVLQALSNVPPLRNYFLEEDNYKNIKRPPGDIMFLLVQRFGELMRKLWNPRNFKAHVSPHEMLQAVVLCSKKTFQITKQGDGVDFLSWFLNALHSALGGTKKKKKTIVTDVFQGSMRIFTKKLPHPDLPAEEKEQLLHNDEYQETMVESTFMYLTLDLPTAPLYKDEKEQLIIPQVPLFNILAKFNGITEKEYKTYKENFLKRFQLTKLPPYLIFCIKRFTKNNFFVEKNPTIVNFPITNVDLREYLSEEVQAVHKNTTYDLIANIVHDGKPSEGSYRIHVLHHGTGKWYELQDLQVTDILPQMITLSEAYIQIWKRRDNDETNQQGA
Procedure, shortened: as §1

USP4 = target: T4, USP4 (UniProt Q13107)
T4 sequence (whole entry): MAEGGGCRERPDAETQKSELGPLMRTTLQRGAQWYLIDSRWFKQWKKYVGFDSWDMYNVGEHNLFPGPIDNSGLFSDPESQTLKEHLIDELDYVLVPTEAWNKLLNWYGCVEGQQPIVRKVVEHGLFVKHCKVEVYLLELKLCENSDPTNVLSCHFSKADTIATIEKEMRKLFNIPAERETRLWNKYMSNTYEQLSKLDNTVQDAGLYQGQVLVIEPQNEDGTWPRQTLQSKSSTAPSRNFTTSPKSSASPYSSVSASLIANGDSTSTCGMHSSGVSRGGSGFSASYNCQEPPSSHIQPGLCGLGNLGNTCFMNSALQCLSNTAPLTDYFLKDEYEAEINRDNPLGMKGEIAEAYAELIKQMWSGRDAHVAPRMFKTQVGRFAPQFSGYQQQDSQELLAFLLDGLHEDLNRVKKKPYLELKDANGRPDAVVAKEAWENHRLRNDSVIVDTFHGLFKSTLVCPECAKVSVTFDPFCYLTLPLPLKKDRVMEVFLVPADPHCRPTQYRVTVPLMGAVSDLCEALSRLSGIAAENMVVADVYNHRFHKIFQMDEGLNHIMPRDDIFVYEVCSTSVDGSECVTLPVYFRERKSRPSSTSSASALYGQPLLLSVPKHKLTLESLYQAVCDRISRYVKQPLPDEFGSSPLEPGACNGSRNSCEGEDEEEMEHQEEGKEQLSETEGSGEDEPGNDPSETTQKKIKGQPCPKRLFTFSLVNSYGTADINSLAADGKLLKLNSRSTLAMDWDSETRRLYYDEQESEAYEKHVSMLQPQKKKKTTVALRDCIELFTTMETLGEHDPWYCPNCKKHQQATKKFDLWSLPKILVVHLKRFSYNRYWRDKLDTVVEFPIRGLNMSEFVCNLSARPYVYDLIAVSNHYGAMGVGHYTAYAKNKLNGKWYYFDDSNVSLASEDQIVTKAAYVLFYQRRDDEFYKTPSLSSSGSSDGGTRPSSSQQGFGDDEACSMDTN
Procedure, shortened: as §1

Measured: log2 ratio of Biotin-Ahx-Ub-VS probe labelling

CC(NC(=O)CCl)c1csc(-c2ccccc2)n1.Cl (stereo not given)
inactive: USP34 -0.477 | USP36 -0.276 | USP38 -0.266 | USP39 0.0283 | USP4 -0.166
